Experimental data: the supplement of paper PMC6555819

Tests used:
Assay in all cases: PBM binding z-score (relative to random genomic background probes); higher = stronger binding; sequences stand for … in GC…GCGATTGACAGCGTAGAATGAAGG
[1] = system: FXR:RXRa (NR concentration 270 nM, RXRa partner concentration 90 nM)
Method in brief: (§1)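 Custom Agilent 4×180K protein-binding microarrays carried double-stranded probes, each with a 34-nt variable region. These regions held direct-repeat seeds, single-nucleotide variants, half-site ablations and random human genomic background sequences. Ligand-free nuclear receptor dimers were incubated on the arrays for 1 h, antibodies against each partner (one per run) detected binding, and scanned fluorescence was regression-normalized. Binding z-scores take the random background probes as reference.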

[2] = system: LXRa:RXRa (NR concentration 270 nM, RXRa partner concentration 90 nM)
Method in brief: as §1

[3] = system: LXRa homodimer (NR concentration 270 nM)
Method in brief: as §1

[4] = system: LXRb:RXRa (NR concentration 270 nM, RXRa partner concentration 90 nM)
Method in brief: as §1

[5] = system: LXRb homodimer (NR concentration 270 nM)
Method in brief: as §1

[6] = system: PPARa:RXRa (NR concentration 270 nM, RXRa partner concentration 90 nM)
Method in brief: as §1

[7] = system: PPARg:RXRa (NR concentration 180 nM, RXRa partner concentration 90 nM)
Method in brief: as §1

[8] = system: PPARg:RXRa 270nM:90nM, anti-RXR (NR concentration 270 nM, RXRa partner concentration 90 nM)
Method in brief: as §1

[9] = system: PPARg:RXRa 30nM:10nM, anti-RXR (NR concentration 30 nM, RXRa partner concentration 10 nM)
Method in brief: as §1

[10] = system: PPARg:RXRa 90nM:30nM, anti-RXR (NR concentration 90 nM, RXRa partner concentration 30 nM)
Method in brief: as §1

[11] = system: PPARg:RXRa DBDmut IVT, anti-RXR (DBD mutation: RXRa K156A/R161A, NR concentration 270 nM, RXRa partner concentration 90 nM)
Method in brief: as §1

[12] = system: PPARg:RXRa IVT, anti-PPARg (NR concentration 270 nM, RXRa partner concentration 90 nM)
Method in brief: as §1

[13] = system: PPARg DBDmut:RXRa IVT, anti-PPARg (DBD mutation: PPARg1 K132A/R137A, NR concentration 270 nM, RXRa partner concentration 90 nM)
Method in brief: as §1

[14] = system: PPARg DBDmut IVT, anti-PPARg (DBD mutation: PPARg1 K132A/R137A, NR concentration 270 nM)
Method in brief: as §1

[15] = system: PPARg homodimer (NR concentration 180 nM)
Method in brief: as §1

[16] = system: PXR:RXRa (NR concentration 270 nM, RXRa partner concentration 90 nM)
Method in brief: as §1

[17] = system: PXR homodimer (NR concentration 270 nM)
Method in brief: as §1

[18] = system: RARa:RXR (NR concentration 270 nM, RXRa partner concentration 90 nM)
Method in brief: as §1

[19] = system: RARa homodimer (NR concentration 270 nM)
Method in brief: as §1

[20] = system: RARb:RXRa (NR concentration 270 nM, RXRa partner concentration 90 nM)
Method in brief: as §1

Row | Sequence | PBM binding z-score [1] | PBM binding z-score [2] | PBM binding z-score [3] | PBM binding z-score [4] | PBM binding z-score [5] | PBM binding z-score [6] | PBM binding z-score [7] | PBM binding z-score [8] | PBM binding z-score [9] | PBM binding z-score [10] | PBM binding z-score [11] | PBM binding z-score [12] | PBM binding z-score [13] | PBM binding z-score [14] | PBM binding z-score [15] | PBM binding z-score [16] | PBM binding z-score [17] | PBM binding z-score [18] | PBM binding z-score [19] | PBM binding z-score [20]
1 | ATCTCTATGTAACAAGTTCAGTGAAAGAGAGGAC | -0.00461 | 0.0801 | 0.289 | 0.189 | 0.769 | 0.267 | 0.597 | 0.532 | 0.31 | 0.575 | -0.367 | 0.29 | 1.13 | 0.92 | 0.596 | 1.35 | 1.37 | 0.511 | 0.404 | 1.08
2 | AATACAGGGTCATCGTCGGCCAGAGTACGCACAG | 7.47 | 6.48 | 2.78 | 4.83 | 1.41 | 6.44 | 6.81 | 6.01 | 2.65 | 4.97 | 2.45 | 4.09 | 1.99 | 1.48 | 3 | 4.39 | 0.762 | 5.31 | 1.13 | 4.46
3 | CCTAGCAGGCCAGGGTCACTTAAGCATTTCGCTT | 1.75 | 1.64 | -0.562 | 1.91 | -1.39 | 2.77 | 0.597 | 1.54 | -0.349 | 0.831 | 0.351 | 1.01 | -1.25 | -0.972 | 0.813 | 2.15 | -0.248 | 2.71 | 0.0986 | 2.54
4 | CCTAGCAGGCCCGGGTCACTCAAGCATTTCGCTT | 1.18 | 1.11 | -0.362 | 1.25 | -0.958 | 2.17 | -0.225 | 0.755 | -0.825 | 0.0676 | -0.956 | -0.289 | -1.26 | -1.82 | 0.788 | 1.78 | -0.484 | 2.49 | -0.473 | 1.63
5 | CCTCGGAGGACAACAGTAGGTCAGAGCTGCCAGA | 0.249 | 0.959 | 1.04 | 0.175 | -0.765 | 1.37 | 0.475 | 0.552 | -0.754 | 0.0572 | 1.42 | 2.02 | -1.19 | -2.12 | 0.785 | 0.462 | -0.203 | 0.798 | -0.275 | 2.05
6 | CCGACTGGGGCAGAAGGTTACCATAAGCCAGCCC | -0.0856 | 1.46 | -0.41 | 0.494 | -1.21 | 1.43 | 1.92 | 3.09 | 0.815 | 2.15 | 1.61 | 1.92 | -0.993 | -1.69 | 0.826 | 0.166 | 0.188 | 0.736 | -0.0153 | 1.25
7 | CCTTACGGGTCAAGGTTTTAGCACGGGTGGTACG | 4.88 | 3.1 | 0.107 | 2.74 | -0.202 | 4.56 | 4.23 | 4.44 | 1.43 | 3.33 | 2.52 | 3.36 | 0.173 | -0.72 | 2.55 | 2.95 | -0.244 | 4.13 | 0.944 | 4.2
8 | TCTATTAGTAGATTAGGGCAACCGAAACAGCGGA | 0.325 | 0.084 | -0.337 | 0.176 | 0.298 | 0.659 | 0.254 | 1.64 | 3.45 | 2.5 | 2.26 | 1.17 | 0.69 | 0.0955 | 0.0523 | 0.229 | 0.0465 | 0.245 | 0.073 | 0.344
9 | CGTCCAAGGTCAATGCTGGGTCAGTGAAAGCATT | 6.49 | 4.95 | 0.942 | 3.75 | 0.628 | 5.14 | 3.82 | 4.53 | 1.09 | 3.07 | 3.06 | 3.71 | -0.934 | -0.907 | 4.17 | 4.66 | 1.2 | 5.52 | 0.99 | 5.31
10 | ACTATTAGTTGAGTTAGGGCAACCGATACGACGC | -0.00299 | -0.201 | 0.321 | -0.189 | 0.544 | -0.0901 | 0.832 | 0.293 | 0.372 | 0.303 | -0.0972 | 0.498 | 1.2 | 0.707 | 0.995 | 0.111 | 0.462 | -0.0618 | 1.3 | 0.797
11 | ATCGAAAGGTCGACGACGTGAGTATACACCGTTT | 3.9 | 3.08 | -0.00126 | 2.61 | 0.501 | 4.21 | 2.29 | 2.7 | 0.988 | 1.77 | 0.416 | 1.22 | 1.4 | 1.43 | 1.37 | 2.32 | -0.182 | 3.07 | 0.0928 | 3.72
12 | TCTAGCAGGCCAGAGGGTCACTCAAGAGGTACGG | 0.812 | 1.03 | -0.601 | 0.926 | -1.51 | 2.39 | 1.43 | 2.72 | 2.09 | 2.57 | 0.944 | 0.645 | -0.27 | -1.24 | 0.106 | 1.57 | -0.442 | 2.03 | -0.734 | 2.09
13 | AAATGTAGGTTAGCTGGGGTCATTCAGACTAGGC | 4.53 | 5.93 | 3.17 | 4.82 | 0.888 | 5.67 | 6.42 | 5.77 | 3.31 | 5.16 | 7.19 | 7.11 | 4.54 | 3.23 | 3.17 | 6.55 | 4.04 | 6.04 | 0.836 | 3.28
14 | CAAACTAGGTCAGAACAGGACAGTGAAGGATGAT | 1.81 | 1.26 | 0.299 | 0.616 | 0.235 | 3.34 | 5.81 | 4.56 | 2.45 | 3.64 | 7.14 | 7.34 | 4.2 | 3.64 | 1.77 | 1.06 | 0.211 | 1.32 | 1.02 | 3.24
